The source of these data is PubChem BioAssay AID1259240 (Keith Lab, Institute of Cancer Science, University of …, 2017).

SMILES strings stand for the structures. Unmarked numbers belong to inactive results. Activity calls are given as the source filed them. Rule as the data show it: active = fold change mostly below about -2 (no sharp cut-off); inactive = mostly above about -1.8.

This test is described as follows: modulation of TERT promoter-driven luciferase – cell-based, luciferase reporter, human, primary screen (AID 1259240). As to conditions: A2780 TERT promoter luciferase reporter, 16 h; at 20 µM, fold versus average of vehicle-only wells. (In general: In a reporter assay the amount or activity of a reporter protein is the signal.)
Turning to `CCOC(=O)/C(=N\OC)c1cn2cc(Br)ccc2n1`, the fold change was 1.2.
The same measure, in the same setting: next, `c1ccc2c(c1)nc(N1CCN(C3CCCCC3)CC1)c1nncn12`: 1.24.
Still for that read-out and setting: next, `COc1ccc(NC(=O)CN2N=NC3C(=O)N(c4ccc(Cl)cc4)C(=O)C32)c(OC)c1` (stereo not given): -1.12.
Still for that read-out and setting: to `O=C(CN1C(=O)COc2ccc(S(=O)(=O)N3CCCCCC3)cc21)N1CCC2(CC1)OCCO2` belongs -1.25; to `O=C(CC1(O)C(=O)N(CCc2ccccc2)c2ccc(Cl)cc21)c1ccc(F)cc1` (stereo not given), -1.87.
With `COc1cccc(NC2SC(=O)N(c3ccccc3)C2=O)c1` (stereo not given), the fold change was 1.28.
Consider `O=S(=O)(NCc1ccccn1)c1cccc2cccnc12`, for which the fold change was -1.29.
The same measure, in the same setting: to `Cn1c(=O)c2c(SCC(=O)Nc3ccccc3F)nc(-c3cccs3)nc2n(C)c1=O` belongs 1.46; to `Cc1c(NC(=O)Nc2cccc(C#N)c2)c(=O)n(-c2ccccc2)n1C`, -1.39.
Same read-out and setting: to `Cn1c(=O)[nH]c(=O)c2c1nc(NCCCO)n2Cc1ccccc1Cl` belongs -1.16; to `CC1(C)CC(=O)c2sc(NC(=O)C(C)(C)C)nc2C1`, 1.32.
`Cc1oc2cc(OC(=O)N3CCOCC3)ccc2c(=O)c1Oc1ccccc1Br`: the fold change was -1.46.
The same measure, in the same setting: next, `COc1ccc(-n2c(-c3ccco3)nc3c(cnn3-c3ccc(Cl)cc3)c2=O)cc1`: -1.39.
With `O=C1Nc2ccc(Br)cc2/C1=C\c1nc2ccccc2c(=O)n1-c1cccc(C(=O)O)c1`, the compound was called inactive.
Regarding `CCc1ccc2c(c1)c1n[nH]c(=S)nc1n2CC`, the fold change was 1.17.
Still for that read-out and setting: to `Cc1cc(C)cc(CC(CC(=O)Nc2nccs2)C(=O)Nc2nccs2)c1` (stereo not given) belongs 1.18.
Still for that read-out and setting: next, `Cc1cccc2nc(COc3ccc(Cl)cc3)cn12`: -4.52 (active); `NC(=O)c1c(NC(=O)c2csc3c2CCCC3)sc2c1CCCC2`: -1.89.
On the same count and under the same terms, next, `C=CCn1c(=N)n(CC(=O)C(C)(C)C)c2ccccc21`: -1.1.
As to `C=CCN1CN=C(NS(=O)(=O)c2ccc(C)cc2)NC1`, the fold change was -1.75.
The same measure, in the same setting: to `CSc1ccc(/C=c2\sc3nc(-c4ccco4)nn3c2=O)cc1` belongs -1.12; to `CCN1CCCC1CNC(=O)CN1C(=O)COc2ccc(S(=O)(=O)N3CCC(C)CC3)cc21` (stereo not given), 1.28; to `Cc1cc(/C=C2/SC(=S)N(CC(=O)O)C2=O)c(C)n1-c1ccncc1`, -3.58 (active).
Same read-out and setting: to `CC1CCN(C(=O)Cn2cc(/C=C3/C(=O)Nc4ccccc43)c3ccccc32)CC1` belongs 1.13.
Consider `CCOC(=O)Cn1c(=O)oc2cc(S(=O)(=O)N3CCCC3)ccc21`, for which the fold change was -1.16.
Same read-out and setting: to `O=C(O)CN1C(=O)/C(=C\c2cn(Cc3ccc(F)cc3)c3ccccc23)SC1=S` belongs -1.28.
On the same count and under the same terms, next, `O=C(NCCCN1CCCC1)c1ccc2nc(N3CCOCC3)sc2c1`: -1.09; `Cc1nn(-c2nc3ccccc3[nH]2)c(=O)c2ccccc12`: -14.7 (active).
The same measure, in the same setting: to `COc1cc2[nH]c(=O)n(CC3CCCO3)c(=O)c2cc1OC` (stereo not given) belongs 1.01; to `CCOC(=O)N1CCC(Nc2c(NCCN3CCCCC3CC)c(=O)c2=O)CC1` (stereo not given), -1.19; to `O=C(CSc1ncnc2ccccc12)N1CCCc2ccccc21`, -1.11.
Turning to `O=C(Cn1c(=O)c(C(F)(F)F)nc2ccccc21)N1CCCC1`, the fold change is -1.02.
Take `COc1cc2c(c(OC)c1OC)C(c1cccnc1)CC(=O)N2` (stereo not given): the fold change was -1.07.
As for `CCC(C(=O)O)N1C(=O)/C(=C/c2ccc(OC)cc2)SC1=S` (stereo not given), the fold change is -2.97 (active).
Take `CCOC(=O)N1CCC(Nc2c(N(C)C3CCCCC3)c(=O)c2=O)CC1`: the fold change was 1.05.
On the same count and under the same terms, to `O=C(CSc1nnc2c(n1)[nH]c1ccccc12)c1ccc(Br)cc1` belongs 1.22; to `COc1cc(C(=O)Nc2ccc3oc(-c4ccncc4)nc3c2)cc(OC)c1OC`, -1.49; to `CCNC(=O)CC1C(=O)N(c2ccc(F)cc2)C(=O)N1CCC(C)C` (stereo not given), 1.24.
Same read-out and setting: to `O=C(NCc1ccc(Cl)cc1)c1c[nH]n2c(=O)cc(C3CCNCC3)nc12` belongs -1.87; to `CC1CC(C)CN(C(=O)Cn2c(=O)oc3cc(S(=O)(=O)NC4CCCC4)ccc32)C1` (stereo not given), 1.02.
